Experimental data as given in PubChem BioAssay (EPA / NIEHS).
Results filed as inconclusive are left out. Activity calls are given as the source filed them. The calls were made as follows: active = hit-call score of the fitted dose curve at least 0.9, where 1 is the maximum; inconclusive = response in the unintended direction; inactive = score below 0.9.

Experiments:
[1] = biological target: human Opioid Receptor Mu (Opiate Mu), OPRM1 (gene 4988) (UniProt P35372); test: NVS_GPCR_hOpiate_mu: NovaScreen (NVS) G Protein-Coupled Receptor Assay for human Opioid Receptor Mu (Opiate Mu) (AID 2283290);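 also: hits lower bound tracer signal versus DMSO meaning displacement of the ligand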
Procedure, shortened: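 Cell-free radioligand binding to membranes from CHO cells expressing the receptor; bound tracer measured by filter-based scintillation counting 2.5 hours after dosing. Loss of signal versus DMSO baseline reflects displacement; primary screen at 25 uM in duplicate, actives followed up in concentration series.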

[2] = biological target: guinea pig Serotonin, 5-Hydroxytryptamine Receptor 4 (5HT4), HTR4 (gene 100135548) (UniProt O70528); test: NVS_GPCR_g5HT4: NovaScreen (NVS) G Protein-Coupled Receptor Assay for guinea pig Serotonin, 5-Hydroxytryptamine Receptor 4 (5HT4) (AID 2283294)
Procedure, shortened: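 Compounds first screened in duplicate at 25 uM, actives followed up in concentration series. Binding measured as displacement of specific radioligand from guinea pig striatal membranes, 1 h, filter-based scintillation read-out versus DMSO baseline.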

[3] = test system: rat Adrenergic, Alpha 1B Receptor (Adra1B), gene 24173; test: NVS_GPCR_rAdra1B: NovaScreen (NVS) G Protein-Coupled Receptor Assay for rat Adrenergic, Alpha 1B Receptor (Adra1B) (AID 2283297)
Procedure, shortened: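 Filter-binding radioligand competition on membranes from rat liver, read after 1 h by scintillation counting. Single-concentration duplicate screen at 25 uM, followed by concentration-response on actives, normalised to DMSO.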

[4] = biological target: rat Adrenergic Receptor, Beta (Adrb), Non-selective Binding, Adrb1 (gene 24925) (UniProt P18090); test: NVS_GPCR_rAdrb_NonSelective: NovaScreen (NVS) G Protein-Coupled Receptor Assay for rat Adrenergic Receptor, Beta (Adrb), Non-selective Binding (AID 2283298)
Experimental: NVS_GPCR_rAdrb_NonSelective is a biochemical, single-readout assay that uses extracted gene-proteins from Rat cortical membranes in a tissue-based cell-free assay. Measurements were taken 1 hour after chemical dosing in a 48-well plate.NVS_GPCR_rAdrb_NonSelective is one of one assay component(s) measured or calculated from the NVS_GPCR_rAdrb_NonSelective assay. It is designed to make measurements of radioligand binding, a form of binding reporter, as detected with scintillation counting signals by Filter-based radiodetection technology.Data from the assay component NVS_GPCR_rAdrb_NonSelective was analyzed into 1 assay endpoint. This assay endpoint, NVS_GPCR_rAdrb_NonSelective, was analyzed in the positive analysis fitting direction relative to DMSO as the negative control and baseline of activity. Using a type of binding reporter, loss-of-signal activity can be used to understand changes in the binding as they relate to the gene Adrb1. Furthermore, this assay endpoint can be referred to as a primary readout, because the performed assay has only produced 1 assay endpoint. To generalize the intended target to other relatable targets, this assay endpoint is annotated to the gpcr intended target family, where the subfamily is rhodopsin-like receptor.
Binding assays used specific radioligands (tritiated, iodinated) with non-radioactive competitive displacement ligands in agonist or antagonist protocols (as indicated) and various reference compounds and inhibitors to titrate specific binding to receptors and transporters. Most enzyme assays (CYPs, kinases, phosphatases, proteases, HDACs) used recombinant protein and specific substrates (fluorescence mostly, some colorimetric and radioactive) and inhibitors, followed by a biochemical separation of substrate and product. All assays for the biochemical HTS were initially run in duplicate at a single concentration (10 uM for CYP450 assays and 25 uM for all others). Assay-chemical combinations meeting a pre-defined threshold (e.g., 30% inhibition and other criteria defined below) were then run in singleton concentration-response format with maximum concentration of 20 uM for CYPs and 50 uM for all others. Each assay was run with positive and negative controls, and concurrent controls on every plate. The follow-up (secondary) screen tested active chemical-pairs in concentration series, as well as a few additional assays not tested in the primary screen, some selected negative inactives, and several cases re-run in the concentration series for confirmatory purposes.

[5] = biological target: rat Serotonin, 5-Hydroxytryptamine Receptor (5HT), Non-Selective Binding, Htr1a (gene 24473) (UniProt P19327); test: NVS_GPCR_r5HT_NonSelective: NovaScreen (NVS) G Protein-Coupled Receptor Assay for rat Serotonin, 5-Hydroxytryptamine Receptor (5HT), Non-Selective Binding (AID 2283295)
Procedure, shortened: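 Rat cortex membrane preparation incubated 1 h with radioligand and test chemical; bound radioactivity counted after filtration. Screening began in duplicate at 25 uM with concentration-series follow-up; fitting relative to DMSO.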

[6] = biological target: rat Gamma-Aminobutyric Acid Type B Receptor (GABBR), Gabbr1 (gene 81657) (UniProt Q9Z0U4); test: NVS_GPCR_rGABBR: NovaScreen (NVS) G Protein-Coupled Receptor Assay for rat Gamma-Aminobutyric Acid Type B Receptor (GABBR) (AID 2283301)
Procedure, shortened: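 Rat cortical membrane preparation, competitive radioligand binding for 1 h with filtration and scintillation readout. Actives from duplicate single-point 25 uM screening proceeded to concentration series with 50 uM top concentration.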

[7] = biological target: guinea pig Bradykinin Receptor B2 (BK2), BDKRB2 (gene 100135486) (UniProt O70526); test: NVS_GPCR_gBK2: NovaScreen (NVS) G Protein-Coupled Receptor Assay for guinea pig Bradykinin Receptor B2 (BK2) (AID 2283292)
Procedure, shortened: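 Guinea pig ileum membrane preparation incubated 1 h with radioligand and test chemical; bound counts measured after filtration. Primary duplicate screening at 25 uM, then singleton concentration series with a 50 uM top dose; DMSO as baseline.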

[8] = biological target: mouse Cholecystokinin, CCK2 Receptor (CCKB), Cckbr (gene 12426) (UniProt P56481); test: NVS_GPCR_mCKKBCentral: NovaScreen (NVS) G Protein-Coupled Receptor Assay for mouse Cholecystokinin, CCK2 Receptor (CCKB) (AID 2283293)
Procedure, shortened: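 Mouse forebrain membrane preparation incubated 2 h with chemical and radioligand; bound radioactivity counted after filtration. Single-concentration duplicate screen at 25 uM, then concentration series to 50 uM max for hits, DMSO as baseline.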

[9] = biological target: rat Adrenergic Receptor, Alpha 2 (Adra2), Non-selective Binding, Adra2a (gene 25083) (UniProt P22909); test: NVS_GPCR_rAdra2_NonSelective: NovaScreen (NVS) G Protein-Coupled Receptor Assay for rat Adrenergic Receptor, Alpha 2 (Adra2), Non-selective Binding (AID 2283299)
Procedure, shortened: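 Filter-based scintillation counting of radioligand binding to rat cortical membrane receptors, measured 1.25 hours post-dosing; loss of signal versus DMSO indicates displacement. Initial single-concentration duplicate at 25 uM, then concentration series.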

[10] = biological target: rat Adrenergic, Alpha 1A Receptor (Adra1A), Adra1a (gene 29412) (UniProt P43140); test: NVS_GPCR_rAdra1A: NovaScreen (NVS) G Protein-Coupled Receptor Assay for rat Adrenergic, Alpha 1A Receptor (Adra1A) (AID 2283296)
Procedure, shortened: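 Filter radiodetection after 1 h competitive binding on CEC-pretreated rat cortical membranes. Duplicate single-point screening at 25 uM; active chemicals retested across concentration series.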

rat Gamma-Aminobutyric Acid Type B Receptor (GABBR), Gabbr1 (gene 81657), sequence (Q9Z0U4 whole entry, looked up): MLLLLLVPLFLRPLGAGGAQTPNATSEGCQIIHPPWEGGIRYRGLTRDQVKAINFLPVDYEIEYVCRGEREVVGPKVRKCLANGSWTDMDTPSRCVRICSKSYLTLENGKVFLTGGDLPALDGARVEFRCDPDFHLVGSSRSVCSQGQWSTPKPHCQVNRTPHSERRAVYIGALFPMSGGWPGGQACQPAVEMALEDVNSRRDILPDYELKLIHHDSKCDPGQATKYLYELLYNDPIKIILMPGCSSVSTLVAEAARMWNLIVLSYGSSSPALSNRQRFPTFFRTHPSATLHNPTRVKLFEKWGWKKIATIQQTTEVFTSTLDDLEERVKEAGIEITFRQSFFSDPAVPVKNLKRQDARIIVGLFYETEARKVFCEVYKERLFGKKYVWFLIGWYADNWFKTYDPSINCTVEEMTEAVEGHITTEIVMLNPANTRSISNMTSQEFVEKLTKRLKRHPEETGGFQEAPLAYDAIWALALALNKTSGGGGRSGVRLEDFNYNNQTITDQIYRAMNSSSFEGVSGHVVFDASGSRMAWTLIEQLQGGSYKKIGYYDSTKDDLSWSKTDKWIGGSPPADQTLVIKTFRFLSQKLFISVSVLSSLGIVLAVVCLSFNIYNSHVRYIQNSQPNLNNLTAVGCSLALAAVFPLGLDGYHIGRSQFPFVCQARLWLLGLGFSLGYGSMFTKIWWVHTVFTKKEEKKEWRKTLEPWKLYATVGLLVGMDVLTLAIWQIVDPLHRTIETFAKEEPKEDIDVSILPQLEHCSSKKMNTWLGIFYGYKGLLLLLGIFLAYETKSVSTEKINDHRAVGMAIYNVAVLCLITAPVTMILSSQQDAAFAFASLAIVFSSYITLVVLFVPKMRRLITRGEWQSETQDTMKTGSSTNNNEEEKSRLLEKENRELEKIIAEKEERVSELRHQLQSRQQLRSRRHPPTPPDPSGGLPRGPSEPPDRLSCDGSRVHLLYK
guinea pig Serotonin, 5-Hydroxytryptamine Receptor 4 (5HT4), HTR4 (gene 100135548), sequence (O70528 whole entry, looked up): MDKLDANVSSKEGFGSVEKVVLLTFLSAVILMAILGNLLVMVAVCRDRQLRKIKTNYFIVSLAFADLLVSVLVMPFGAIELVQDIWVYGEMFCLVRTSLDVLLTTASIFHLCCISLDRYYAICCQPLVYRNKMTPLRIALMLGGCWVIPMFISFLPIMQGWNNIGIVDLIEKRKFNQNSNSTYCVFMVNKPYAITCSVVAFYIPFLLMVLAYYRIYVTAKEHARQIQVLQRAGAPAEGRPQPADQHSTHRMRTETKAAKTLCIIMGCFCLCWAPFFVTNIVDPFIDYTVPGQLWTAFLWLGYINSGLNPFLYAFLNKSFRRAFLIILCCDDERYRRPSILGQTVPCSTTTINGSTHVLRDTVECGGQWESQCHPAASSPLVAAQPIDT
rat Adrenergic Receptor, Beta (Adrb), Non-selective Binding, Adrb1 (gene 24925), sequence (P18090 whole entry, looked up): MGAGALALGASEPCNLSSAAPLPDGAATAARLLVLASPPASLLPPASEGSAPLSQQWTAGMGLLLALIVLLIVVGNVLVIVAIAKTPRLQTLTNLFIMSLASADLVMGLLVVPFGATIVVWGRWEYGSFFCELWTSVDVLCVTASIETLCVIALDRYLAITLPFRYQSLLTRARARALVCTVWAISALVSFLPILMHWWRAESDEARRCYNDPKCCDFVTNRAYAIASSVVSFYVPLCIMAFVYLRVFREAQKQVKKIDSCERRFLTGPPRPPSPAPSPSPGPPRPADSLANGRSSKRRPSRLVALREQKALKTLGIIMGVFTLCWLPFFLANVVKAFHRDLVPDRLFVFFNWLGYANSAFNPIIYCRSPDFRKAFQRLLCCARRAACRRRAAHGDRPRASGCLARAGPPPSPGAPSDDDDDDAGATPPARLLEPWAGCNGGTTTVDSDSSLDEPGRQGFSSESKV
human Opioid Receptor Mu (Opiate Mu), OPRM1 (gene 4988), sequence (P35372 whole entry, looked up): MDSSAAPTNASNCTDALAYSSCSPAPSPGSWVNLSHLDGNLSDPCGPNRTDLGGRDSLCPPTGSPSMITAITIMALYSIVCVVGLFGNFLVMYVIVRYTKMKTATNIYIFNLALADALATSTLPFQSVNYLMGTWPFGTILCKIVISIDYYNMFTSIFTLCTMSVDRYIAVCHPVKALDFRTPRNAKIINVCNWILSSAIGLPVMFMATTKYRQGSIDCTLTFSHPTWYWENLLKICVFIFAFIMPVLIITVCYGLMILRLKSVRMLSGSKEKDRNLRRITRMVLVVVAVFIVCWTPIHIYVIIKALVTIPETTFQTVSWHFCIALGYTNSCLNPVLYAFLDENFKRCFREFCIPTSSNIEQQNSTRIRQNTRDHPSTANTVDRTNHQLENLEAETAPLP
rat Serotonin, 5-Hydroxytryptamine Receptor (5HT), Non-Selective Binding, Htr1a (gene 24473), sequence (P19327 whole entry, looked up): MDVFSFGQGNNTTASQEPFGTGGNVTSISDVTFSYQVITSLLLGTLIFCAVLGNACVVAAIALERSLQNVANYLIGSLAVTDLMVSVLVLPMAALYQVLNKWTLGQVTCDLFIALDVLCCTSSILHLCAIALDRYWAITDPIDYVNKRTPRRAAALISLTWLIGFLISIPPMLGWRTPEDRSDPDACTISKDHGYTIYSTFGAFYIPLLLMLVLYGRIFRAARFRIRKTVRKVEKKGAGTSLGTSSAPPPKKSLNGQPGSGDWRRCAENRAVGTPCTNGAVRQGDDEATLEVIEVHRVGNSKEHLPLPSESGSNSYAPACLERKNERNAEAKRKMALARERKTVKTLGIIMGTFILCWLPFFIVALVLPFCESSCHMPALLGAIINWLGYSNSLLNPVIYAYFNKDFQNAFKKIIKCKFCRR
rat Adrenergic Receptor, Alpha 2 (Adra2), Non-selective Binding, Adra2a (gene 25083), sequence (P22909 whole entry, looked up): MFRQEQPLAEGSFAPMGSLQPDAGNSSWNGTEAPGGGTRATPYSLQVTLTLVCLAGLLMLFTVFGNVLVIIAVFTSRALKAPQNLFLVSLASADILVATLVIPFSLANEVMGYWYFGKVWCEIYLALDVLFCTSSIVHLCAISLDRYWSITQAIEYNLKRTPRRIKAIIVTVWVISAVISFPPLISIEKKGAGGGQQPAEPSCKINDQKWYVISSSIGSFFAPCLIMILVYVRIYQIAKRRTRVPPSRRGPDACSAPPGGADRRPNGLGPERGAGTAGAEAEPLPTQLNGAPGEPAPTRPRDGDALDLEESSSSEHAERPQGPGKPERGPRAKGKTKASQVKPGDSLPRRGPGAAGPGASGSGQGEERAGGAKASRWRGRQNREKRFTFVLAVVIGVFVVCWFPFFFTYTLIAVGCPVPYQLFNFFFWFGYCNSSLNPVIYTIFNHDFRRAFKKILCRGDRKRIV
rat Adrenergic, Alpha 1A Receptor (Adra1A), Adra1a (gene 29412), sequence (P43140 whole entry, looked up): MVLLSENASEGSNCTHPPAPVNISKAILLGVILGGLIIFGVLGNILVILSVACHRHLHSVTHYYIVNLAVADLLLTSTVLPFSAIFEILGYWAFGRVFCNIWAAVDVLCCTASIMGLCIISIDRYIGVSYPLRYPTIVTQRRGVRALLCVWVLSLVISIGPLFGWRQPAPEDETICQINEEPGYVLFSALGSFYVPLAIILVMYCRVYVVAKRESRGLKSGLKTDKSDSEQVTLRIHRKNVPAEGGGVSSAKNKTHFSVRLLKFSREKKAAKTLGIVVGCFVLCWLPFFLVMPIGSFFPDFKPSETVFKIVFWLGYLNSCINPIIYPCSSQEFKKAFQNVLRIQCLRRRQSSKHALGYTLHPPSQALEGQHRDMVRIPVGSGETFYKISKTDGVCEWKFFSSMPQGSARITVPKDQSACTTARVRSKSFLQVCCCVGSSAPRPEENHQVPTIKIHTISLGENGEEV
guinea pig Bradykinin Receptor B2 (BK2), BDKRB2 (gene 100135486), sequence (O70526 whole entry, looked up): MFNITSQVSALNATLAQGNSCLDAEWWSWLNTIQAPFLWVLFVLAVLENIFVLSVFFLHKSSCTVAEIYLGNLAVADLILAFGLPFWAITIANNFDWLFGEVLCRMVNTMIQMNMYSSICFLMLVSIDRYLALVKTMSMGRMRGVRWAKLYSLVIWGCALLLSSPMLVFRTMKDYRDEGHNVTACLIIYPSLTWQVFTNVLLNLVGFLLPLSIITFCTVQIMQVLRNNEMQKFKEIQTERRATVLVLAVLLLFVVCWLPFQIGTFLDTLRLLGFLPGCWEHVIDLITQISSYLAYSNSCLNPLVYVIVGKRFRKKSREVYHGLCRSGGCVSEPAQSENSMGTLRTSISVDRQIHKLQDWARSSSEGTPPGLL
mouse Cholecystokinin, CCK2 Receptor (CCKB), Cckbr (gene 12426), sequence (P56481 whole entry, looked up): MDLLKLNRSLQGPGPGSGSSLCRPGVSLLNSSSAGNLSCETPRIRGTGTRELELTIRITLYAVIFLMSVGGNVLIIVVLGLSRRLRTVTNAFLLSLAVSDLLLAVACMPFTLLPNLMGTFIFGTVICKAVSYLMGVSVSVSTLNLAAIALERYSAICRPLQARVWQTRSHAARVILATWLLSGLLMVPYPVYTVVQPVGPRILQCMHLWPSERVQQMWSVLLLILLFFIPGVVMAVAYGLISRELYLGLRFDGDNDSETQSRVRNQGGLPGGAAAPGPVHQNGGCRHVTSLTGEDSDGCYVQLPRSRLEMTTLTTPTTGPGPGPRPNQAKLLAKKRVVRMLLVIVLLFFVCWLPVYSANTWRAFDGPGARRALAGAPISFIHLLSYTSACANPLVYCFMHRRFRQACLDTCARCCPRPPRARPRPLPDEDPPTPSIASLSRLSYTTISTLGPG

With `CC#C[C@]1(O)CC[C@H]2[C@@H]3CCC4=CC(=O)CCC4=C3[C@@H](c3ccc(N(C)C)cc3)C[C@@]21C` the AC50 [1] was 0.908 µM (active).

With `CC(C)(C)c1ccc(O)c(C(C)(C)C)c1` the outcome [1] was “inactive”.

In the case of `CCC(=C(c1ccc(O)cc1)c1ccc(OCCN(C)C)cc1)c1ccccc1`, the AC50 [1] is reported as 3.93 µM (active) and the AC50 [2] is reported as 0.868 µM (active).

For `Cc1cc(C)c(O)c(C)c1`, the outcome [2] was “inactive”.

`CCCCCCCCCCCCCC[N+](C)(C)C` was tested, and the AC50 [1] was 8.19 µM (active).

In the case of `CC[C@H](c1ccc(O)cc1)[C@@H](CC)c1ccc(O)cc1`, the AC50 [1] is reported as 1.1 µM (active).

For `CCCCCCCC(=O)O`, the outcome [3] was “inactive”.

In the case of `O=c1c(-c2ccc(O)cc2)coc2cc(O)ccc12`, the outcome [4] is reported as “inactive”.

With `CN1CCN(c2ccccc2/C=C2\SCCN(c3ccc(Cl)c(Cl)c3)C2=O)CC1` the AC50 [2] was 6.07 µM (active), the AC50 [5] was 11.9 µM (active) and the AC50 [4] was 2.29 µM (active).

With `NC(=O)N1C(=O)C(C(=O)c2cc(Cl)cs2)c2cc(F)c(Cl)cc21` (configuration not stated) the outcome [1] was “inactive” and the outcome [6] was “inactive”.

With `Cc1oc(-c2ccccc2)nc1CCOc1ccc(C[C@H](Nc2ccccc2C(=O)c2ccccc2)C(=O)O)cc1` the outcome [1] was “inactive”, the outcome [7] was “inactive” and the AC50 [8] was 46 µM (active). For the same molecule, the AC50 [2] was 25 µM (active), the AC50 [9] was 35.6 µM (active) and the outcome [6] was “inactive”.

With `CCCOc1sc(C(=O)N2CCC(c3cc(CN)ccc3F)CC2)c(C)c1Br` the AC50 [1] was 3.97 µM (active), the AC50 [2] was 25.9 µM (active) and the AC50 [5] was 11.1 µM (active). For the same molecule, the AC50 [3] was 17.3 µM (active), the AC50 [4] was 3.95 µM (active) and the AC50 [9] was 23.2 µM (active).

`CC[C@H](C)[C@@H](C(=O)O)n1sc2ccccc2c1=O` was tested, and the outcome [3] was “inactive”.

For `Nc1cccc2c(N)cccc12`, the outcome [2] was “inactive” and the AC50 [9] was 16.8 µM (active).

In the case of `O=C(O)Cc1cc(I)c(Oc2cc(I)c(O)c(I)c2)c(I)c1`, the AC50 [1] is reported as 14.3 µM (active).

With `Oc1cc2ccccc2c2ccccc12` the outcome [2] was “inactive”.

`CCCCCCCCCCCCc1ccccc1S(=O)(=O)O` was tested, and the AC50 [1] was 15.1 µM (active) and the AC50 [3] was 30.9 µM (active).

In the case of `CC(=O)NC1(c2cccc(F)c2)CCN(CC[C@@]2(c3ccc(Cl)c(Cl)c3)CN(c3ccccc3)C(=O)CO2)CC1`, the AC50 [1] is reported as 10.3 µM (active), the AC50 [5] is reported as 2.9 µM (active) and the AC50 [10] is reported as 34.8 µM (active).

`NC(=O)N(O)[C@@H]1C=C[C@H](Oc2cccc(Oc3ccc(F)cc3)c2)C1` was tested, and the outcome [1] was “inactive”, the AC50 [2] was 17.6 µM (active) and the outcome [3] was “inactive”. For the same molecule, the outcome [9] was “inactive”.

In the case of `Cc1cc(CCN2CCN(c3nsc4ccccc34)CC2)cc2c1NC(=O)CC2(C)C`, the AC50 [2] is reported as 15.2 µM (active) and the outcome [6] is reported as “inactive”.

For `O=[N+]([O-])c1ccc(O)cc1`, the outcome [5] was “inactive”.

In the case of `CCN(CC)CCNc1ccc(CNC=O)c2sc3ccc(OC)cc3c(=O)c12`, the AC50 [1] is reported as 9.79 µM (active), the AC50 [2] is reported as 7.23 µM (active) and the AC50 [5] is reported as 40.2 µM (active). For the same molecule, the AC50 [10] was 18.9 µM (active), the AC50 [3] was 19.4 µM (active) and the AC50 [9] was 13.6 µM (active).

`CCCCCCCCC(=O)O` was tested, and the outcome [7] was “inactive”.

In the case of `CC(C)CCCCCCOC(=O)CCCCC(=O)OCCCCCCC(C)C`, the outcome [1] is reported as “inactive” and the outcome [4] is reported as “inactive”.
